Columns and labels:
Test in all cases: PBM binding z-score (relative to random genomic background probes); higher = stronger binding; sequences stand for … in GC…GCGATTGACAGCGTAGAATGAAGG
[1] = test system: FXR:RXRa (NR concentration 270 nM, RXRa partner concentration 90 nM)
In short: (§1)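 Probes were double-stranded and carried 34-nt variable regions with direct-repeat seeds, single-nucleotide variants, half-site ablations and random human genomic background sequences, printed on custom Agilent 4×180K protein-binding microarrays. Arrays were incubated 1 h with ligand-free nuclear receptor dimers in PBS pH 7.4, 2% milk, 0.02% Triton X-100, 1 mM DTT, 0.2 mg/mL BSA and 0.4 mg/ml salmon testes DNA. Antibodies against each partner (one per run) detected binding, and scanned fluorescence was regression-normalized. Binding z-scores use the random background probes as reference.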

[2] = test system: LXRa:RXRa (NR concentration 270 nM, RXRa partner concentration 90 nM)
In short: as §1

[3] = test system: LXRa homodimer (NR concentration 270 nM)
In short: as §1

[4] = test system: LXRb:RXRa (NR concentration 270 nM, RXRa partner concentration 90 nM)
In short: as §1

[5] = test system: LXRb homodimer (NR concentration 270 nM)
In short: as §1

[6] = test system: PPARa:RXRa (NR concentration 270 nM, RXRa partner concentration 90 nM)
In short: as §1

[7] = test system: PPARg:RXRa (NR concentration 180 nM, RXRa partner concentration 90 nM)
In short: as §1

[8] = test system: PPARg:RXRa 270nM:90nM, anti-RXR (NR concentration 270 nM, RXRa partner concentration 90 nM)
In short: as §1

[9] = test system: PPARg:RXRa 30nM:10nM, anti-RXR (NR concentration 30 nM, RXRa partner concentration 10 nM)
In short: as §1

[10] = test system: PPARg:RXRa 90nM:30nM, anti-RXR (NR concentration 90 nM, RXRa partner concentration 30 nM)
In short: as §1

| Sequence | PBM binding z-score [1] | PBM binding z-score [2] | PBM binding z-score [3] | PBM binding z-score [4] | PBM binding z-score [5] | PBM binding z-score [6] | PBM binding z-score [7] | PBM binding z-score [8] | PBM binding z-score [9] | PBM binding z-score [10] |
| --- | --- | --- | --- | --- | --- | --- | --- | --- | --- | --- |
| ATACAAAGGTGATCGTGAGGTCGTTGATACTAAC | 2.64 | 2.6 | 0.941 | 1.91 | 0.00532 | 2.76 | 1.87 | 1.95 | 0.554 | 1.27 |
| CGAACTAGGTCATTGACAGGACAGTGTATAGTAA | 4.45 | 3.09 | 0.874 | 2.13 | 0.106 | 4.79 | 7.66 | 6.32 | 3.42 | 5.88 |
| TCTGCTAGGTCAACGCTGGTCAGCTAATCTGCTA | 3.47 | 3.1 | -0.234 | 1.74 | -0.356 | 3.27 | 2.09 | 3.24 | 1.85 | 2.54 |
| TCGAGTAGGTTAGTCGGAGCATTCAGCCAACATA | -0.453 | -0.512 | -0.667 | -0.741 | -1.46 | 0.0631 | -0.127 | 0.379 | 0.624 | 0.538 |
| CCTACTGGGCCAAAGGTTATTGATTCCAATGCTC | 0.648 | 1.32 | 0.345 | 1.76 | -0.363 | 5.33 | 10.4 | 9.22 | 8.72 | 10.5 |
| GTACGAAGGTGAATAGGTCGTTGATGAGTAGGCG | 0.531 | 0.661 | -0.364 | 0.505 | -0.557 | 2.15 | 1.38 | 1.87 | 0.421 | 1.22 |
| TAGCCTAGGTCATTGGGCCCGTATAGTACGCATC | 4.15 | 3.59 | 0.962 | 2.9 | 0.67 | 3.84 | 2.27 | 2.57 | 0.517 | 1.74 |
| CCTCGGAGGACAGAAGGCCAGAGCTGTCCGCTTT | -0.543 | -0.556 | -1.17 | -1.28 | -1.6 | -1.15 | -0.739 | -1.08 | -1.21 | -1.06 |
| CCGACTGGGGCAAGATTACCATAACGCACAGCCA | -0.454 | -0.432 | -0.473 | -0.425 | -1.17 | -0.0466 | 1.17 | 0.422 | -0.715 | -0.513 |
| TCGAGTAGGTTAGGGGCATTGAGAATGGCGTCGA | 0.089 | 0.155 | -0.182 | 0.843 | -0.13 | 1.18 | 0.706 | 1.97 | 1.38 | 1.51 |
| CCGACTGGGGCATAAGGTAACCATAAGCCAGCCC | 0.215 | 0.187 | -0.284 | -0.112 | -1.47 | 1.08 | 2.79 | 3.22 | 1.32 | 3.24 |
| TATACAGGGTCAAAGGCCACAGTACGAATGTCGA | 7.15 | 6.26 | 2.88 | 5.26 | 2.68 | 6.52 | 9.43 | 8.36 | 7.28 | 8.74 |
| AGAATGAGGTTATTAAGATCAGTGAATTGCGGTC | 1.66 | 1.74 | 0.236 | 1.27 | 0.0793 | 2.7 | 1.43 | 1.81 | 0.385 | 0.958 |
| ATATGTAGGTTCTCGGGTCATTCAGTTTGCGCAT | 2.58 | 2.33 | 1.35 | 2.78 | 0.765 | 3.89 | 3.39 | 3.71 | 1.14 | 2.94 |
| CCGAGTTGGTTATGGGGCATTCAGGCAACGGTGA | 0.0617 | 0.0147 | -0.147 | 0.0515 | -0.451 | 0.287 | 0.0793 | 0.583 | -0.717 | 0.0357 |
| GCTGCTAGGTCAACTGATGGTCAGCCAAAGCTCG | 3.81 | 3.1 | 0.159 | 2.08 | 0.187 | 3.65 | 2.88 | 2.91 | 0.226 | 1.68 |
| CCTTACGGGTCACGAGGTTATAACACGACGAGCG | 6.57 | 4.63 | 0.527 | 4.2 | -0.0357 | 6.03 | 7.47 | 6.56 | 3.19 | 5.53 |
| GGAACGAGGGCAAAGTTGATAGGATCTGTCGACG | 1.38 | 1.05 | -0.433 | 0.86 | -0.537 | 4.22 | 6.9 | 6.73 | 5.71 | 6.95 |
| GCTGCTAGGTCAGGTAGGTCAGCTAACGGGTACG | 2.1 | 1.72 | 0.0186 | 1.43 | -0.161 | 2.41 | 1.45 | 2.19 | -0.0602 | 1 |
| ACTATTAGTTGACACGAGGGCAACCGATAGGTTG | 1.1 | 1.04 | 0.219 | 0.64 | 0.129 | 1.21 | 1.06 | 0.472 | 0.354 | 0.356 |
| TAGCCTAGGTCATTGGGTCAGTATAGTACGCATC | 4.85 | 4.31 | 1.59 | 3.21 | 0.907 | 4.58 | 5.28 | 5.07 | 1.89 | 3.99 |
| ATATGTAGGGTACATCCGGGTCATTCAGGCTATG | 1.96 | 2.96 | 1.43 | 2.4 | 1.27 | 3.89 | 4.04 | 3.53 | 1.46 | 2.33 |
| CGAACTAGGTCATTGACAGGCCAGTGAATAGTAA | 4.02 | 2.69 | -0.0414 | 1.9 | -0.365 | 4.67 | 7.02 | 6.4 | 3.9 | 5.91 |
| ATCGAAAGGTCGAGGTGGGTATAGAGAAAGGGAA | 4.46 | 3.55 | 0.722 | 3.12 | 0.942 | 4.74 | 2.59 | 3.11 | 1.17 | 1.97 |
